# Experimental data reported in PubChem BioAssay AID540335 (Broad Institute, 2011).
# In all, about 1,300 compounds went through this assay and about 270 (21%) were called active.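 Rule for the calls: active = dose-dependent rise or fall in viability, either side of zero, with half-maximal concentration at or below a set limit; inconclusive = flat curve at 30 to 70% viability loss, or poor fit; inactive = flat within 30% either way, or potency beyond limit.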 Only a sample is shown. Potency and affinity values are given separately.
# Test: proliferation inhibition in MITF-low A375 cells – cell-based, cherry-pick samples, set 2, counter-screen for MITF modulator project, dose response (AID 540335);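 note: A375 human melanoma cells which do not depend on MITF; 0% = median of neutral control wells and 100% = double that signal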
# Conditions: CellTiter-Glo ATP luminescence, 24 h; series mostly up to 35 µM; activity change, negative = decreased viability: at the top concentration
row,SMILES,"activity change, negative = decreased viability"
1,CC1CCC(C(C)C)C(OC(=O)C[n+]2cc(-c3ccc(Cl)cc3)n3c2CCCCC3)C1 (stereo unspecified),-67.3% (inactive)
2,O=C(O)c1cccc(NC(=S)N/N=C/c2ccccn2)c1,-11.9% (inactive)
3,Cc1ccc(C(=O)c2no[n+]([O-])c2C(=O)c2ccc(C)cc2)cc1,-8.72% (inactive)
4,COc1ccc(C(=O)/C=C/C(=O)N(CC(=O)NC2CCCCC2)Cc2ccccc2)c(O)c1,-10.6% (inactive)
5,O=C(Nc1ccc(Cl)c(S(=O)(=O)N2CCOCC2)c1)c1ccc(OCC2CCCO2)cc1 (stereo unspecified),-37.8% (inactive)
6,O=C(Nc1ccccc1N1CCOCC1)c1ccc([N+](=O)[O-])s1,-14.6% (inactive)
7,O=C(Nc1nc(-c2ccccn2)cs1)c1ccc(F)c(S(=O)(=O)N2CCOCC2)c1,-27.2% (inactive)
8,COc1ccc(/C=C2\SC(=O)N(CCCC(=O)Nc3cc(Cl)ccc3C(=O)O)C2=O)cc1,10.5% (inactive)
9,Cn1cccc1-c1cc(C(=O)N/N=C/c2cc(Br)ccc2O)[nH]n1,-30% (inactive)
10,CCOC(=O)CSC1=NC(=O)/C(=C/c2ccc(OC)cc2)S1,-20.9% (inactive)
11,N/C(=N\OC(=O)c1ccc(Cl)cc1Cl)c1ccncc1,5.82% (inactive)
12,COCc1cc(C)nc2sc(C(=O)Nc3ccc(OC)cc3)c(N)c12,-2.81% (inactive)
13,O=C1c2ccccc2C(=O)N1CCOc1ccccc1,-1.42% (inactive)
14,CN1CCN(CCCOc2ccc(-c3ccccc3)cc2)CC1,-0.67% (inactive)
15,CN=c1scc(-c2ccccc2F)n1/N=C/c1ccc[nH]1,-31.4% (inactive)
16,Cc1ccc(NC(=O)CCC(=O)N/N=C/c2ccc([N+](=O)[O-])o2)cc1C,-3.7% (inactive)
17,CC1CC(C)C[N+](=C2C=C(N3CCCC3)CC(C)(C)C2)C1 (stereo unspecified),-15.3% (inactive)
18,O=C(Cn1cc(/C=C\[N+](=O)[O-])c2ccccc21)Nc1ccccc1,-0.096% (inactive)
19,Cc1ccc(NC(=O)c2ccc([N+](=O)[O-])o2)cc1S(=O)(=O)N1CCOCC1,13.3% (inactive)
20,COc1ccc2oc(C(=O)Nc3ccc(S(=O)(=O)N(C)C4CCN(C)CC4)cc3)c(C)c2c1,-26.3% (inactive)
21,C/C(=N\NC(=O)C(C)Oc1ccc([N+](=O)[O-])cc1)c1ccccn1 (stereo unspecified),-25.9% (inactive)
22,CC(Oc1ccccc1)C(=O)Nc1nc(-c2ccccn2)cs1 (stereo unspecified),-9.16% (inactive)

row,SMILES,"activity change, negative = decreased viability"
1,CC(C)C(=O)N1CCN(c2ccc(NC(=O)c3ccc([N+](=O)[O-])o3)cc2)CC1,17.6% (inactive)
2,CC(C)(C)NC(=O)CCN(/N=C/c1ccc([N+](=O)[O-])o1)C1=NS(=O)(=O)c2ccccc21,-15.5% (inactive)
3,Cc1c(N=C2C=CC(=O)c3ccccc32)c(=O)n(-c2ccccc2)n1C,-31% (inactive)
4,COc1cc(/C=N/NC(N)=O)c(Br)cc1OCC(=O)Nc1ccccc1C,-37.4% (inactive)
5,COc1ccc(S(=O)NC2CCCCC2)c(OC)c1C (stereo unspecified),-1.99% (inactive)
6,COc1cc(CN2CCC(Cc3ccccc3)CC2)cc(OC)c1OC,-6.84% (inactive)
7,O=C(c1nnsc1S(=O)(=O)c1ccc(Cl)cc1)N1CCOCC1,-5.83% (inactive)
8,Cc1cc(C)c[n+](C2=C([O-])c3ccccc3C(=O)/C2=N\S(=O)(=O)c2cccs2)c1,-36.8% (inactive)
9,O=C(CCl)Nc1cccc(Oc2ccccc2)c1,-29.8% (inactive)
10,CC(=O)N1CCc2c(sc(NC(=O)c3ccc([N+](=O)[O-])o3)c2C#N)C1,9.03% (inactive)
11,O=C(CC(=O)c1ccccc1)Nc1ccccn1,3.43% (inactive)
12,CN(c1cccc(NC(=O)COc2ccc(Cl)cc2Cl)c1)S(C)(=O)=O,-2.24% (inactive)
13,O=C1Nc2ccc(Br)cc2/C1=C/C(=O)c1ccc2c(c1)OCO2,20.9% (inactive)
14,COc1ccc(/C=N/Nc2cc(C)nc(-n3nc(C)cc3C)n2)c(OC)c1,-25.2% (inactive)
15,Cc1ccc(S(=O)(=O)/N=C2\C(=O)c3ccccc3C([O-])=C2n2cc[n+](CCC(C)C)c2)cc1,-33.9% (inactive)
16,CCC(=O)N1CCN(c2ccc(NC(=O)c3ccc([N+](=O)[O-])o3)cc2)CC1,8.91% (inactive)
17,CCN(CC)CCNC(=O)c1c(C)n(-c2ccccc2)c2cc(Br)c(OC)cc12,-49.1% (inactive)
18,O=C(Cn1ncc(Cl)c(Cl)c1=O)c1ccc(Cl)cc1,84.6% (inactive)
19,O=C(Cn1ncc(Cl)c(Cl)c1=O)N1CCN(Cc2ccccc2)CC1,62.3% (inactive)
20,O=C(COC(=O)CCN1C(=O)/C(=C\C=C\c2ccccc2)SC1=S)Nc1cc(F)ccc1F,0.586% (inactive)
21,CC(C)(C)c1ccc(C(=O)Nc2sc3c(c2C(=O)O)CCC3)cc1,-11.3% (inactive)
22,CCN1/C(=C/c2cc[n+](C)cc2)C=Cc2cc(C)ccc21,-23.4% (inactive)

row,SMILES,"activity change, negative = decreased viability"
1,O=C(Nc1ccc(F)cc1F)c1cc2ccccc2oc1=O,-5.16% (inactive)
2,CC1CCC/C=C/C(=O)c2c(O)cc(O)cc2CC(=O)O1 (stereo unspecified),10.8% (inactive)
3,COc1ccc(C(=O)/C=C/C(=O)N(CC(=O)NC2CCCCC2)Cc2ccccc2OC)c(O)c1,-5.15% (inactive)
4,O=C1CCC2S/C(=C/Nc3ccc(C(F)(F)F)cc3)C(=O)N12 (stereo unspecified),15.7% (inactive)
5,CCCC(=O)N1CCN(c2ccc(NC(=O)c3ccc([N+](=O)[O-])o3)cc2Cl)CC1,27.2% (inactive)
6,COc1ccc(NC(=O)CCC(=O)N/N=C/c2ccc([N+](=O)[O-])s2)cc1,-23.2% (inactive)
7,CCCCNC(=O)Nc1ccc(C2SCCS2)cc1,-14.6% (inactive)
8,O=C(Nc1ccccn1)c1ccc(Br)s1,-8.96% (inactive)
9,N=c1n(CC(=O)c2ccc(Br)cc2)c2ccccc2n1Cc1ccccc1,-96.7% (inactive)
10,O=C(N/N=C/c1ccc([N+](=O)[O-])s1)c1cccc(Br)c1,-11.5% (inactive)
11,Cc1ccc(NCC(=O)N/N=C\c2ccc([N+](=O)[O-])o2)cc1,-7.59% (inactive)
12,Cc1c(C(=O)Nc2ccc(S(=O)(=O)N(C)C3CCN(C)CC3)cc2)oc2c(Cl)cccc12,-68.5% (inactive)
13,COc1cc(SC)ccc1C(=O)Nc1ncc(C)s1,-13.6% (inactive)
14,COc1cc(SC)ccc1C(=O)Nc1ccc(Br)cn1,-6.11% (inactive)
15,O=C(CNC(=O)c1ccccc1)N/N=C/c1ccc([N+](=O)[O-])s1,-17.8% (inactive)
16,O=C(Nc1cccc(S(=O)(=O)N2CCCCC2)c1)c1ccc([N+](=O)[O-])o1,-10.1% (inactive)
17,Cc1nc2ccccn2c1C(=O)N/N=C/c1ccc([N+](=O)[O-])o1,-19.2% (inactive)
18,Cc1nc(SCC(=O)Nc2ccc(CN3CCCC3)cc2)c2c(C)c(C)sc2n1,-4.46% (inactive)
19,Cc1ccc2oc(C(Cl)(Cl)Cl)cc(=O)c2c1,-16.5% (inactive)
20,CCN(CC)S(=O)(=O)c1ccc(N2CCCC2)c(NC(=O)c2ccc([N+](=O)[O-])o2)c1,-10.5% (inactive)
21,O=C(Nc1cccnc1Cl)c1cc(-c2ccco2)on1,7.02% (inactive)
22,O=C(Nc1ccc(N2CCN(C(=O)c3ccccc3)CC2)cc1)c1ccc([N+](=O)[O-])o1,37.8% (inactive)

row,SMILES,"activity change, negative = decreased viability"
1,O=C(CCl)N1CCN(S(=O)(=O)c2ccc3c(c2)CCC3)CC1,-14% (inactive)
2,Cc1cc(C)c2c(N)c(C(=O)Nc3ncc(C)s3)sc2n1,-18.7% (inactive)
3,O=C(CCl)N(c1ccccc1)c1c[nH]c2ccccc12,-4.62% (inactive)
4,O=C(Nc1ccccc1)NN(C(=O)CCl)c1ccccc1,-6.28% (inactive)
5,N#C/C(=C\c1ccc(OCc2ccc(C(=O)O)cc2)cc1)C(=O)N1CCOCC1,-3.63% (inactive)
6,O=C(C#Cc1ccccc1)c1cccc([N+](=O)[O-])c1,3.14% (inactive)
7,COc1cccc(-c2ccc3c(N)c(C(=O)NC4CC4)sc3n2)c1,13.8% (inactive)
8,COc1ccc(C)cc1Nc1nc(N)c2cc(OC)c(OC)cc2n1,-21.9% (inactive)
9,O=C(Nc1ccc([N+](=O)[O-])cc1)c1ccccc1,-0.714% (inactive)
10,O=C(O)c1ccc(C(=O)Nc2ccc(F)cc2)cc1,-13.5% (inactive)
11,Cn1cc([N+](=O)[O-])c(C(=O)Nc2nc(-c3ccc(Cl)cc3)cs2)n1,-6.64% (inactive)
12,COc1ccc(C(NC(C)=O)c2ccc3cccnc3c2O)c(OC)c1 (stereo unspecified),-33.9% (inactive)
13,COc1cccc(NC(=O)Nc2cccc(C(=O)O)c2)c1,1.68% (inactive)
14,COc1cc(OC)cc(C(=O)Nc2ccc3c(c2)OCCO3)c1,-32.1% (inactive)
15,COC(=O)CCS(=O)(=O)c1nc(-c2ccccc2)cc(C(F)(F)F)n1,47.7% (inactive)
16,Cc1nc(C)c(C(=O)N/N=C/c2cc(Br)ccc2O)s1,-27.5% (inactive)
17,O=C(N/N=C/c1cccc2cccnc12)c1ccccc1O,-38% (inactive)
18,Cc1ccc(C#CC[N+]2(CC#Cc3ccc(C)cc3)CCCCC2)cc1,-31.7% (inactive)
19,O=C(Nc1nc(-c2ccccn2)cs1)c1ccc([N+](=O)[O-])o1,-35.5% (inactive)
20,CS(=O)(=O)N1CCN(c2ccc(NC(=O)c3ccc([N+](=O)[O-])o3)cc2)CC1,4.88% (inactive)
21,Cc1cccc(NC(=O)c2ccc([N+](=O)[O-])o2)c1C,-10.1% (inactive)
22,COc1cc(/C=N/N=C(N)N)ccc1OCc1ccc(Cl)cc1,-96.4% (inactive)

row,SMILES,"activity change, negative = decreased viability"
1,Cc1cc(NC(=O)c2ccc([N+](=O)[O-])o2)ccc1NC(=O)c1ccco1,-30.9% (inactive)
2,COc1ccccc1NS(=O)(=O)c1cc(NC(=O)c2ccc(Cl)nc2)ccc1Cl,-3.13% (inactive)
3,CCCCNc1nc(=S)n(-c2ccccc2)c(C)c1C(C)=O,8.62% (inactive)
4,CC(=O)Nc1ccc2c(c1)ncn2-c1ccccc1,8.14% (inactive)
5,CC(=O)Nc1ccc(-c2nc3ccccc3o2)cc1,8.49% (inactive)
6,Cn1nc([N+](=O)[O-])nc1S(C)(=O)=O,-14.2% (inactive)
7,CS(=O)(=O)c1ncc(Cl)c(C(=O)Nc2ccc(N3CCOCC3)cc2)n1,-15.9% (inactive)
8,O=C(c1ccc(S(=O)(=O)Cc2ccccc2Cl)c([N+](=O)[O-])c1)N1CCN(c2ccccn2)CC1,-4.16% (inactive)
9,O=C(Cc1ccc2c(c1)OCO2)NN=Cc1ccc([N+](=O)[O-])o1,-3.36% (inactive)
10,Cn1nnnc1Sc1ncnc2scc(-c3cccs3)c12,6.26% (inactive)
11,O=C(NC1CCCC(C(F)(F)F)C1)c1ccc([N+](=O)[O-])o1 (stereo unspecified),18.6% (inactive)
12,CCCN1CCC(NCc2cn(C)nc2-c2ccc(Oc3ccccc3)cc2)CC1,-5.6% (inactive)
13,CC(O)CNC(=O)C1CCN(Cc2ccc(OCc3ccccc3)cc2)CC1 (stereo unspecified),1.88% (inactive)
14,O=C(O)c1ccc(N/N=C/c2ccc3nccnc3c2)cc1,-35.1% (inactive)
15,Cc1ccc(C(=O)N/C(=C\c2ccc(-c3ccccc3[N+](=O)[O-])o2)C(=O)NCCN(C)C)cc1,-8.4% (inactive)
16,CCOCCCNC(=O)/C(C#N)=C/c1ccc([N+](=O)[O-])o1,4.45% (inactive)
17,Cc1ccc(-c2nc(C(=O)NCCCN(C)C)cc3c2[nH]c2ccccc23)cc1,-4.39% (inactive)
18,CN(C)CCCNC(=O)/C(=C\c1ccc(-c2ccc(Br)cc2)o1)NC(=O)c1ccccc1,-70.8% (inactive)
